# From PubChem BioAssay (NCATS)
# Results filed as inconclusive are left out. A call without a number means that no potency is given here. Activity calls are given as the source filed them. The call rests on the fitted dose curve; in most records, active means well fitted cell-killing curve with a large enough effect; inconclusive means small, poorly fitted or top-dose-only effect, or effect the other way; inactive means flat fitted curve, though single readings scatter.
# System: CAOV3
# Assay: Primary qHTS to identify gynecologic anti-cancer compounds using libraries of approved drugs and bioactive compounds (AID 1345084); further: nearly all actives have a fitted effect of over 55% in size
# Conditions: Gynecologic cancer cell panel viability, ATPlite luminescence, 48 h; series mostly up to 57.5 µM
# Description: National Center for Advancing Translational Sciences [NCATS] Assay Overview: Chemotherapeutic drug responses vary from cancer to cancer and from patient to patient. These variations could be caused by a number of factors including patient genomic background, tumor mutations, tumor heterogeneity, and aspects of drug treatment. Chemotherapeutic drug resistance is also a common issue and can lead to ineffective treatment and patient death. Here we have profiled the cell killing effects of thousands of compounds to characterize the responses in three gynecological cancers, identify cancer-selective compounds, and understand the diversity of responses to these compounds from pan-cancer suppressors to single cell line selective compounds. In this assay, we screened a 7,914 compound drug library that included approved drug and bioactive compounds in six ovarian, three cervical, and […] placental cancer cell lines using the ATPlite assay for cell viability. […] The cervical cancer cell lines included HeLa, Ca Ski, and C-33 A. The placental cancer cell lines included JEG-3. HEK 293T cells were used as the control cell line to determine the selectivity index. ATPlite is a luminescence based assay reliant on the conversion of a luciferase substrate to light in the presence of ATP. As a cytotoxic compound will suppress growth and decrease the number of cells, the concentration of ATP will decrease, and less light signal will be detected in the well.
# Assay Protocol Summary: 1,000 cells in 4 uL of media were dispensed into white, solid bottom 1536-well plates using a Multidrop Combi (Thermo Scientific). The Assay plates were incubated for 16 hours at 37 C with 5% CO2 in assay plates, followed by the addition of 23 nL of DMSO or drug dissolved in DMSO. Each compound was assayed in five concentrations (0.092, 0.46, 2.3, 11.5, and 57.5 uM), using the automated Wako 1536 Pin Tool workstation and incubated at 37 C with 5% CO2 48 hours. 4 uL of ATPlite, the ATP monitoring reagent, was then added to the each well of the assay plates using the Multidrop Combi reagent dispenser followed by incubation for 15 minutes at room temperature. The resulting luminescence was measured using the ViewLux plate reader.
# Potency means the concentration at half of the fitted maximal effect.
row,Compound,Potency
1,CCCCCCCCCCCCCCCC[N+](C)(C)C,8.91 µM (active)
2,CCCCCCCCc1ccc(O)cc1,inactive
3,O=C(O)C(Cl)Cl,inactive
4,CCCCC(CC)COC(=O)c1ccccc1C(=O)OCC(CC)CCCC (stereo not given),inactive
5,O=C1C(I)=CC(=C(c2cc(I)c(O)c(I)c2)c2ccccc2C(=O)O)C=C1I,inactive
6,O=C(O)CNC(=O)c1c(O)c2ccccc2n(Cc2ccccc2)c1=O,inactive
7,CS(=O)(=O)c1ccc(C(=O)C2C(=O)CCCC2=O)c([N+](=O)[O-])c1,inactive
8,CCc1c(C(=O)C(N)=O)c2c(OCC(=O)O)cccc2n1Cc1ccccc1,inactive
9,Cc1c(C(=O)Nc2cccc(C(F)(F)F)c2)cc(-c2ccccc2)n1CCCN1CCOCC1,inactive
10,Cc1ccccc1-n1c(Cn2ncc3c(N)ncnc32)nc2cccc(C)c2c1=O,inactive
11,O=C(O)CCCOc1ccc(Cl)cc1Cl,inactive
12,O=S(=O)(O)C(F)(F)C(F)(F)C(F)(F)C(F)(F)C(F)(F)C(F)(F)C(F)(F)C(F)(F)F,inactive
13,c1cc2ccc3cccc4ccc(c1)c2c34,inactive
14,O=[N+]([O-])c1cc([N+](=O)[O-])c2ccccc2c1,inactive
15,Oc1ccc2c3c1O[C@H]1[C@@H](O)C=C[C@H]4[C@@H](C2)NCC[C@@]341,inactive
16,O=C(Oc1ccc([N+](=O)[O-])cc1)N1CCC(C(O)(c2ccc3c(c2)OCO3)c2ccc3c(c2)OCO3)CC1,inactive
17,CC(=O)N(C)c1cccc(-c2ccnc3c(C(=O)c4cccs4)cnn23)c1,inactive
18,CC(C)(C)NC[C@H](O)c1ccc(O)cc1Cl,inactive
19,Cc1[nH]nc2ccc(-c3cncc(OC[C@@H](N)Cc4c[nH]c5ccccc45)c3)cc12,1.12 µM (active)
20,COC(=O)c1cncn1C(C)c1ccccc1 (stereo not given),inactive

row,Compound,Potency
1,O=[N+]([O-])c1c2ccccc2cc2ccccc12,inactive
2,COc1ccc(N(C(=O)Oc2c(C)cccc2C)c2ccnc(Nc3ccc(N4CCN(C)CC4)cc3)n2)c(OC)c1,inactive
3,CC(=O)[O][Hg][c]1ccccc1,3.55 µM (active)
4,CC(Cc1ccc(O)cc1)NCC(O)c1cc(O)cc(O)c1 (stereo not given),inactive
5,CC1(C)CC/C(=C/c2ccc(Cl)cc2)C1(O)Cn1cncn1 (stereo not given),inactive
6,Nc1ccc(Cl)cc1,inactive
7,CCNC(=O)CC1N=C(c2ccc(Cl)cc2)c2cc(OC)ccc2-n2c(C)nnc21 (stereo not given),inactive
8,O=[N+]([O-])/N=C1\NCCN1Cc1ccc(Cl)nc1,inactive
9,C1CCC(NC2CCCCC2)CC1,inactive
10,Fc1cc(Br)ccc1CBr,inactive
11,CCN(CC)C(=O)c1ccc(C2=CC3(CCNCC3)Oc3cccc(O)c32)cc1,inactive
12,Cc1cc(O)ccc1Cl,inactive
13,C=CC(=O)NCNC(=O)C=C,inactive
14,CC1=C(C(=O)O)N2C(=O)[C@@H](N)[C@H]2SC1,inactive
15,CC(C)N(CCNC(=O)CN1CCCC1=O)C(C)C,inactive
16,O=C(Oc1ccc([N+](=O)[O-])cc1)N1CCN(Cc2cccc(Oc3ccccc3)c2)CC1,inactive
17,CCOC(=O)Nc1ccc(NCc2ccc(F)cc2)cc1N,inactive
18,COCCOCCO,inactive
19,O=C(N[C@H]1CN2CCC1CC2)c1ccc(Cl)cc1,inactive
20,O=S(=O)(O)C(F)(F)C(F)(F)C(F)(F)C(F)(F)F,inactive
